hcDAF-12 act: activators of H. contortus DAF-12 nuclear receptor | HEK293 hcDAF-12 lit1-tk-luc reporter, luminescence; 0% DMSO, 100% Δ7-dafachronic acid | activation, % at 6.8 µM | hit rate 1.4% among 370,000 | AID 652067;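 active = activation above the mean of all tested compounds plus 3 SD, cut at about 5.5% in these data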
DAX1 inh-1: NR0B1 (DAX1) inhibition; HEK293 Gal4-DAX1 luciferase reporter, luminescence; inhibition, % at 6.75 µM; hit rate 0.99% among 340,000; AID 504766;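 active = inhibition above the mean over all tested compounds plus 3 SD, cut at about 4.2% in these data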;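 note: inhibition shows as a rise in luminescence from relieved DAX1 repression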
Target sequence (P51843 207-470 limits assumed): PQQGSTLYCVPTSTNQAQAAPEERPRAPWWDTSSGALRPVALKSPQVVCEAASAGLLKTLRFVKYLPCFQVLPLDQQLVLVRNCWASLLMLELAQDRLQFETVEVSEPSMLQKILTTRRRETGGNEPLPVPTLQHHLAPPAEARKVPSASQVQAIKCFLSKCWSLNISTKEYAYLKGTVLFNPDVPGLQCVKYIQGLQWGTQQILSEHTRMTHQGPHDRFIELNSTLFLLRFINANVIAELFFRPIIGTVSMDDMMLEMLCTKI
ssDAF-12 act: activators of S. stercoralis DAF-12 nuclear receptor; hit rate 1% among 370,000; AID 652126; activation, % at 6.8 µM; HEK293 ssDAF-12/GRIP1 lit1-tk-luc reporter, luminescence; % of 3 µM dafachronic acid response;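 active = activation above the mean over all tested compounds plus 3 SD, cut at about 0.9% in these data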
DAX1 inh-2: blocks DAX1 repression of SF-1 activated StAR promoter | HEK293T StAR-luciferase reporter, SF-1/DAX-1 repression relief | inhibition, % at 6.8 µM | hit rate 1.1% among 370,000 | AID 652010;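 active = inhibition above the mean over all tested compounds plus 3 SD, cut at about 3.6% in these data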;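 note: higher inhibition means more luminescence from relief of DAX-1 repression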
hgDAF12 agonist: agonists of H. glycines DAF-12 nuclear receptor. HEK293 GAL4-hgDAF12 UAS-luciferase reporter, agonist luminescence; normalized to butyrate control. hit rate 1.8% among 370,000. AID 687014. activation, % at 6.8 µM;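 active = activation above a cutoff set at the mean of all screened compounds plus 3 SD, cut at about 10% in these data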
DAX1 conf: confirmation of human DAX1 (NR0B1) inhibitors; shares compounds with DAX1 inh-2; HEK293T StAR-promoter luciferase reporter, SF-1/DAX-1 repression; inhibition, % at 6.8 µM; hit rate 87% among 2,400;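 active = inhibition above the average of every tested compound plus 3 SD, cut at about 3.8% in these data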;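 note: active compounds raise luminescence by relieving repression of the StAR reporter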
Target sequence (P51843 whole entry, looked up): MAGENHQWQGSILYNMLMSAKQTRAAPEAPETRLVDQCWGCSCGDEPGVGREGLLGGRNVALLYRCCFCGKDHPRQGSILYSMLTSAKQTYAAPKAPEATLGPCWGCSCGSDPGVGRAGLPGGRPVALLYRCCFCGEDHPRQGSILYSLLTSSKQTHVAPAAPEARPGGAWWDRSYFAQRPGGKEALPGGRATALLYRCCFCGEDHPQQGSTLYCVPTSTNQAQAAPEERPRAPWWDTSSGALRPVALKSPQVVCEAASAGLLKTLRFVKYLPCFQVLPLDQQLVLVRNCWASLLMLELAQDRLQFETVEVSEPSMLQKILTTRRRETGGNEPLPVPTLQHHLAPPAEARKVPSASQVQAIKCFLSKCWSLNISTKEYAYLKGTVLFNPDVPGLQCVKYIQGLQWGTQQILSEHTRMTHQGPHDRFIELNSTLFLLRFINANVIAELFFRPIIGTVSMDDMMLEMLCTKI
SF1 mutant ctr: nonselective inhibitor or artifact in SF-1 mutant DAX1 counter-screen; hit rate 78% among 2,400; inhibition, % at 6.8 µM; HEK293 StAR-luciferase, SF-1 AF2 mutant, luminescence; shares compounds with DAX1 inh-2; AID 652136;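 active = inhibition above the mean of all tested compounds plus 3 SD, cut at about 3% in these data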
LXR ag: LXR-beta agonism as hcDAF-12 counter-screen. 3,400 tested, under 10 active. HEK293 Gal4-LXR tk-luc reporter, luminescence, 24 h; normalized: DMSO 0%, positive control 100%. activation, % at 6.8 µM. shares compounds with hcDAF-12 act;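 active = mean percent activation of the reporter above a cutoff set as the average over tested compounds plus their standard deviation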
hcDAF12 conf: confirmation of H. contortus DAF-12 agonists | shares compounds with hcDAF-12 act | HEK293 hcDAF-12 lit1-tk-luc reporter, luminescence; % of Δ7-dafachronic acid response | activation, % at 6.8 µM | hit rate 61% among 3,400;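 active = mean activation across triplicate tests above the threshold derived from the earlier primary screen, cut at about 5.5% in these data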
hgDAF12 conf: confirmation of H. glycines DAF-12 agonists. shares compounds with hgDAF12 agonist. HEK293 GAL4-hgDAF12 luciferase reporter, agonist mode; percent of butyrate response. activation, % at 6.8 µM. hit rate 80% among 3,300. AID 743050;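 active = mean activation over triplicate wells above the hit cutoff derived from the earlier primary screen, cut at about 11% in these data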
LXR ag 2: activates human LXR-beta, counter-screen for DAF-12 agonists; shares compounds with hgDAF12 agonist; HEK293 Gal4-LXR luciferase reporter, 24 h; activation, % at 6.8 µM; 3,300 tested, under 10 active; AID 743051;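 active = mean activation of the triplicate above a set limit carried over from the primary screen, none filed active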
Of the large screens only hits and unclear results are named; the others gave an inactive call (follow-up assays come after a bar, where shown). This is a sample that favours compounds with a hit; in the whole collection about 4.1% have one here.

OCc1cn(-c2ccccc2)nc1-c1cc2ccccc2o1	DAX1 inh-1 4.7, ssDAF-12 act 1.1, DAX1 inh-2 5.8, hgDAF12 agonist 14 | DAX1 conf 15 | SF1 mutant ctr 12 | hgDAF12 conf 15 | LXR ag 2 inactive
CN(CCC#N)c1ccc(/C=C(\C#N)c2ccccn2)cc1	hcDAF-12 act 17, ssDAF-12 act 2.1, DAX1 inh-2 5.7, hgDAF12 agonist 23 | DAX1 conf 12 | SF1 mutant ctr inactive | LXR ag inactive | hcDAF12 conf inactive | hgDAF12 conf 15 | LXR ag 2 inactive
COc1ccc(C2CC(c3ccc4ccccc4c3)=NN2C(=O)COC(=O)C2CCC(=O)N2)cc1 (centres undefined)	hcDAF-12 act 10, ssDAF-12 act 1.2, DAX1 inh-2 6.7, hgDAF12 agonist 15 | DAX1 conf 15 | SF1 mutant ctr 6.5 | LXR ag inactive | hcDAF12 conf 6.0 | hgDAF12 conf 19 | LXR ag 2 inactive
COC(=O)c1[nH]c2c(c1C)C(=O)CCC2	none
Cn1ccsc1=NC(=O)c1ccc(Cl)cc1	hcDAF-12 act 9.4, ssDAF-12 act 1.1, DAX1 inh-2 4.6, hgDAF12 agonist 14 | DAX1 conf 8.9 | SF1 mutant ctr 7.7 | LXR ag inactive | hcDAF12 conf 7.9 | hgDAF12 conf 12 | LXR ag 2 inactive
COCCSc1ncccc1-c1nc2ccccc2[nH]1	none (no result: DAX1 inh-1)
Cc1ccc(S(=O)(=O)N2[C@@H](Cc3ccccc3)CO[C@H]2CC(=O)c2ccccc2)cc1	none (no result: DAX1 inh-1)
CC(C)c1ccc(NC(=O)O[C@@H]2CC[C@@]34CCCN3C(=O)CCC[C@H]4C2)cc1	none (no result: DAX1 inh-1, DAX1 inh-2)
CCN(Cc1ccccc1)c1ccc(/C=C(\C#N)c2ccccn2)cc1	hcDAF-12 act 9.3, ssDAF-12 act 2.1, DAX1 inh-2 5.1, hgDAF12 agonist 27 | DAX1 conf 3.7 | SF1 mutant ctr 5.7 | LXR ag inactive | hcDAF12 conf inactive | hgDAF12 conf 13 | LXR ag 2 inactive
NC(=O)c1ccccc1OCC(=O)Nc1ccc(Cl)c(Cl)c1	hcDAF-12 act 11, DAX1 inh-1 5.8, ssDAF-12 act 2.2, DAX1 inh-2 6.9, hgDAF12 agonist 18 | DAX1 conf 21 | SF1 mutant ctr 8.9 | LXR ag inactive | hcDAF12 conf 11
COC(=O)c1ccc(CSc2nc3ccccc3o2)cc1	none
CCOc1ccc(-c2nnc(-c3cccs3)o2)cc1	hcDAF-12 act 7.4, DAX1 inh-2 4.9, hgDAF12 agonist 16 | DAX1 conf 13 | SF1 mutant ctr 4.6 | LXR ag inactive | hcDAF12 conf 7.8 | hgDAF12 conf 15 | LXR ag 2 inactive
O=c1[nH]ncc(N/N=C\c2ccncc2)c1Cl	none
CC(C)C[C@H](NC(=O)OCC1c2ccccc2-c2ccccc21)C(=O)O	DAX1 inh-2 5.8, hgDAF12 agonist 16 | DAX1 conf 6.6 | SF1 mutant ctr 5.8 | hgDAF12 conf 12 | LXR ag 2 inactive
C=CCCC(=O)N(Cc1ccccc1)c1ccccc1C(=O)Nc1cc(OC)ccc1OC	none (no result: DAX1 inh-1)
O=C(CSc1ccc2nc(-c3ccccc3)cn2n1)NCC1CCCO1 (centres undefined)	none
COc1ccc(-c2cn3nc(SCC(=O)NCC4CCCO4)ccc3n2)cc1 (centres undefined)	DAX1 inh-2 13, hgDAF12 agonist 14 | DAX1 conf 8.5 | SF1 mutant ctr 4.0 | hgDAF12 conf 15 | LXR ag 2 inactive
CC(=O)c1sc(NC(=O)c2ccc(C(C)(C)C)cc2)nc1C	hcDAF-12 act 6.2, DAX1 inh-2 7.6, hgDAF12 agonist 13 | DAX1 conf 14 | SF1 mutant ctr 9.6 | hgDAF12 conf 19 | LXR ag 2 inactive
Cc1nc(-c2ccc(O)c(O)c2)cs1	none
Cc1ccc(OC(=O)c2cccc(S(=O)(=O)N(C)C)c2)c(-n2nc3ccccc3n2)c1	none
CC(OC(=O)c1ncc(Cl)c(Cl)c1Cl)C(=O)NC1(C#N)CCCCC1 (centres undefined)	none
Cc1ccc(CNC(=O)CCS(=O)(=O)c2cc3c(cc2Br)CCN3C(=O)C2CC2)o1	none (no result: DAX1 inh-1)
O=C1c2ccccc2C(=O)C1c1ccc2ccccc2n1	hcDAF-12 act 24, DAX1 inh-1 4.2, ssDAF-12 act 4.4, DAX1 inh-2 5.8, hgDAF12 agonist 20 | DAX1 conf inactive | SF1 mutant ctr inactive | LXR ag inactive | hcDAF12 conf 21
COc1ccccc1Cc1c(-c2ccc(C)cc2)nc2ccc(C)cn12	DAX1 inh-2 4.9, hgDAF12 agonist 14 (no result: DAX1 inh-1) | DAX1 conf 7.0 | SF1 mutant ctr 5.1 | hgDAF12 conf inactive | LXR ag 2 inactive
C/C(=N/NC(=O)c1ccccn1)c1ccco1	DAX1 inh-2 5.5, hgDAF12 agonist 13.4 | DAX1 conf 8.1 | SF1 mutant ctr 4.0 | hgDAF12 conf 13.2 | LXR ag 2 inactive
Oc1ccc(Nc2nc(-c3cccs3)cs2)cc1	none
COc1cccc(NC(=O)c2ccc3c(c2)CCCC3)c1	hcDAF-12 act 7.9, ssDAF-12 act 1.2, DAX1 inh-2 18, hgDAF12 agonist 17 | DAX1 conf 13 | SF1 mutant ctr 8.2 | LXR ag inactive | hcDAF12 conf inactive | hgDAF12 conf 18 | LXR ag 2 inactive
COc1ccccc1Cc1c(-c2ccccc2)nc2ccc(C)cn12	DAX1 inh-2 5.2, hgDAF12 agonist 17 (no result: DAX1 inh-1) | DAX1 conf inactive | SF1 mutant ctr 4.3 | hgDAF12 conf inactive | LXR ag 2 inactive
O=[N+]([O-])c1cccc(COc2ccc(CN3CCCC3)cc2)c1	DAX1 inh-2 4.5, hgDAF12 agonist 24 | DAX1 conf 11 | SF1 mutant ctr 6.8 | hgDAF12 conf 15 | LXR ag 2 inactive
COc1ccc(-c2nc3cc(C)c(Br)c(C)n3c2CC2CCCCC2)cc1OC	none (no result: DAX1 inh-1)
Cc1ncc(C(=O)Nc2ccccc2)[nH]1	DAX1 inh-2 4.7, hgDAF12 agonist 21 | DAX1 conf 11 | SF1 mutant ctr 6.9 | hgDAF12 conf 13 | LXR ag 2 inactive

High-throughput results (PubChem)
